40 molecules from PubChem BioAssay (NCATS) can be followed below.

Inconclusive results are not listed. Where a call stands in place of a potency, no number is given. The source made the active and inactive calls. Calls follow the shape of the dose curve; as a rule, active = well fitted inhibition curve with a large enough effect; inconclusive = small, poorly fitted or top-dose-only effect; inactive = flat fitted curve, though single readings scatter.

The assay has as its system CRL-7250. Put plainly: qHTS assay to identify novel small-molecules to repurpose for Merkel cell carcinoma treatment (AID 1296009). Also: nearly all actives have a fitted effect of over 60% in size. To be noted: MCC and control cell lines, CellTiter-Glo viability, 72 h; series mostly up to 92 µM. In a few lines:
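After compound transfer in DMSO, plates were kept 72 hr at 37 degree celsius. Luminescent ATP signal from CellTiter-Glo served as viability measure, normalized against DMSO and no-cell controls.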
A general note: In qHTS, concentration-response curves come from the screen itself.
For `CC1CC=C2C1CC1(O)C(=O)CC2(C)C1(C)CO` (stereo not given), the Potency entry is “inactive”. Turning to `Cc1cc(-c2nncc3c(C(C)(C)C)c(OCc4ncnn4C)nn23)no1`, the Potency result was “inactive”. As for `OC[C@@]1(O)CO[C@@H](OC[C@H]2O[C@@H](Oc3ccccc3)[C@H](O)[C@@H](O)[C@@H]2O)[C@@H]1O`, the Potency entry was “inactive”. Take `CC(=O)c1[nH]cc(CCC(=O)O)c1CC(=O)O`: the Potency entry was “inactive”.

As for `Cc1c(CN(C)C(=O)/C=C/c2cnc3c(c2)CCC(=O)N3)oc2ccccc12`, the Potency entry is “inactive”. `NC[C@@H]1O[C@@H](O[C@@H]2[C@@H](O[C@@H]3O[C@H](CO)[C@@H](O)[C@H]3O)[C@H](O)[C@@H](N)C[C@H]2N)[C@@H](N)[C@H](O)[C@H]1O`: the outcome is “inactive [at 9.27 µM]”.

Take `O=C(OC[C@@]1(O)CO[C@@H](O[C@H]2[C@H](Oc3ccc(O)cc3)O[C@H](CO)[C@@H](O)[C@@H]2O)[C@@H]1O)c1ccc(O)cc1`: the Potency result was “inactive”. `C[C@@H]1CC[C@H]2C(C)(C)[C@H](O)[C@H](O)C[C@]2(C)[C@@]12Cc1c(O)cc3c(c1O2)CNC3=O`: the Potency result was “inactive”. Take `C=C[C@@](C)(CCC=C(C)C)O[C@@H]1O[C@H](CO[C@@H]2OC[C@H](O)[C@H](O)[C@H]2O)[C@@H](O)[C@H](O)[C@H]1O`: the Potency entry is “inactive”. As to `CC/C=C\CC1C(CC(=O)O)CCC1OC1OC(CO)C(O)C(O)C1O` (stereo not given), the Potency result was “inactive”. As to `CC1(C)C2CC[C@]3(C)C(C(=O)C=C4[C@H]5C[C@@](C)(C(=O)O)CC[C@]5(C)CC[C@]43C)[C@@]2(C)CC[C@@H]1O` (stereo not given in full), the Potency entry was “inactive”. On the same count and under the same terms, in the case of `NCc1c[nH]c(=S)n1[C@@H]1CCc2c(F)cc(F)cc2C1` it was “inactive”.

In the case of `C/C=C/C=C/C(O)=C1/C(=O)[C@]2(C)C3/C(=C(O)/C=C/C=C/C)C(=O)C4(C)C1[C@]1(C)O[C@@]4(O)[C@@]3(C)O[C@@]12O`, the Potency result was “inactive”. Same read-out and setting: to `C[C@H]1CCN2C[C@]34C[C@@]5(C(=O)Nc6c5ccc5c6OC=CC(C)(C)O5)C(C)(C)C3C[C@]12C(=O)N4C` (stereo not given in full) belongs “inactive”; to `N#Cc1c[nH]c2c(C(=O)N3CCN(CCc4ccc(F)cc4)CC3)cccc12`, “inactive”; to `OCC1=CC[C@@H]2C=CO[C@@H](O[C@@H]3O[C@H](CO)[C@@H](O)[C@H](O)[C@H]3O)[C@H]12`, “inactive”. Regarding `OC[C@H]1O[C@@H](OCCc2ccccc2)[C@H](O[C@@H]2OC[C@@H](O)[C@H](O)[C@H]2O)[C@@H](O)[C@@H]1O`, the Potency entry is “inactive”. As for `COc1ccc(C2(O)c3c(ccc4c3OC(C)(CCC=C(C)C)C=C4)NC(=O)C2OC)cc1` (stereo not given), the Potency result is “inactive”. Still for that read-out and setting: in the case of `CC1(C)CCC(C)(C)c2cc3c(cc21)Sc1ccccc1N=C3c1ccc(C(=O)O)cc1` it was “inactive”; in that of `Cc1ccc2c(c1)C=Cc1cc(C)ccc1C2c1cn(Cc2ccc(C(=O)Nc3nn[nH]n3)o2)c(=O)[nH]c1=S`, “inactive”. The same measure, in the same setting: in the case of `COc1cc([C@@H]2Oc3c(OC)cc(CCCO)cc3[C@@H]2CO[C@@H]2O[C@H](CO)[C@@H](O)[C@H](O)[C@H]2O)ccc1O` it was “inactive”; in that of `C[C@@H](c1ccccc1)N(C(N)=NC#N)c1cccc2ncccc12`, “inactive”. On the same count and under the same terms, in the case of `OC[C@H]1O[C@@H](Oc2ccc(O)c3cccc(O)c23)[C@H](O)[C@@H](O)[C@@H]1O` it was “inactive”; in that of `CCCCC(=O)N1c2ccccc2NC2=C(C(=O)CCC2)C1c1ccccc1Cl` (stereo not given), “inactive”; in that of `C[C@H]1O[C@@H](O[C@H]2CC[C@@]3(C)C(CC[C@]4(C)C3CC=C3C5CC(C)(C)CC[C@]5(C(=O)O)CC[C@]34C(=O)O)C2(C)C)[C@H](O)[C@@H](O)[C@@H]1O` (stereo not given in full), “inactive”. Consider `Cc1occc(=O)c1O[C@@H]1O[C@H](CO[C@@H]2OC[C@](O)(CO)[C@H]2O)[C@@H](O)[C@H](O)[C@H]1O`, for which the Potency result is “inactive”. Regarding `CC(=O)O[C@@H]1[C@H]2[C@@H](OC(=O)c3ccccc3)[C@@H](C)C[C@]2(O)[C@H](OC(C)=O)[C@@]2(C)[C@@H]3CC(C)(C)C(=O)[C@]3(OC(C)=O)C[C@@]12C`, the Potency result was “inactive”. Turning to `O=C(NCc1nc2ccccc2c(=O)n1-c1ccc(F)cc1)Nc1ccc(Cl)c(C(F)(F)F)c1`, the Potency result is “inactive”.

For `C[C@@H]1O[C@@H](O[C@H]2[C@H](OC(=O)[C@]34CCC(C)(C)C[C@H]3C3=CCC5[C@@]6(C)C[C@H](O)[C@H](O[C@@H]7O[C@H](CO)[C@@H](O[C@H]8OC[C@](O)(CO)[C@H]8O)[C@H](O)[C@H]7O)[C@@](C)(CO)C6[C@H](O)C[C@@]5(C)[C@]3(C)C[C@H]4O)OC[C@H](O)[C@@H]2O)[C@H](O)[C@H](O)[C@H]1O[C@@H]1OC[C@@H](O)[C@H](O[C@@H]2OC[C@](O)(CO)[C@H]2O)[C@H]1O` (stereo not given in full), the outcome was “inactive [at 9.27 µM]”. As for `COCCN(C)Cc1ccc2nc3sc(C(=O)N(C)C4CCCCC4)cn3c2c1`, the Potency entry is “inactive”. On to `COc1ccccc1-c1ccc(-c2cn(C(=O)N3CCCCC3Cc3ccccc3)nn2)cc1` (stereo not given), for which the Potency entry is “inactive”. Same read-out and setting: to `CC1=CC(=O)C(=C(C)C)CC2C(C)(O)CCC12O` (stereo not given) belongs “inactive”; to `C[C@@H](NC(=O)C(=O)c1c[nH]c2ccc([N+](=O)[O-])cc12)c1ccccc1`, “inactive”. In the case of `CC(C)=CCC[C@](C)(O[C@@H]1O[C@H](CO[C@@H]2OC[C@H](O)[C@H](O)[C@H]2O)[C@@H](O)[C@H](O)[C@H]1O)[C@H]1CC[C@]2(C)[C@@H]1[C@H](O)C[C@@H]1[C@@]3(C)CC[C@H](O[C@@H]4O[C@H](CO)[C@@H](O)[C@H](O)[C@H]4O[C@@H]4O[C@H](CO)[C@@H](O)[C@H](O)[C@H]4O)C(C)(C)[C@@H]3CC[C@]12C`, the Potency entry was “inactive”. The same measure, in the same setting: in the case of `CC1=CCC2C(C)(CO)CCCC2(CO)C1CO` (stereo not given) it was “inactive”. Still for that read-out and setting: to `COc1c2c(c(C)c3c1C(=O)OC3)OC1(C)CC(O)C34OC(OC)(CCC3(C)C1C2)OC4(C)CO` (stereo not given) belongs “inactive”.

Take `CN(C)CCn1cc(S(=O)(=O)c2cccc(F)c2)c2cccnc21`: the Potency result is “inactive”. Still for that read-out and setting: to `C=C1CC/C=C(/CO)C(=O)C[C@@H]2[C@@H]1CC2(C)C` belongs “inactive”. On the same count and under the same terms, to `O=C(OC(C(F)(F)F)C(F)(F)F)N1CCN(Cc2cccc(Oc3ccccc3)c2)CC1` belongs “inactive”. On the same count and under the same terms, to `C=C(C(=O)OC)C1C(O)CC2(C)C(=O)CCC(O)(CO)C2C1O` (stereo not given) belongs “inactive”.
